Experimental data: ChEMBL document CHEMBL3433997, “St. Jude Leishmania screening dataset” (2016)

Legend:
Type in all cases: functional
[1] = biological target: Solute carrier family 2, facilitated glucose transporter member 1 (Homo sapiens) (UniProt P11166); assay: ST_JUDE_LEISH: Cytotoxicity at 2uM final concentration against transgenic Leishmania Mexicana promastigotes LmGLUT1 that are glucose transport deficient and complemented with the human glucose transporter GLUT1. Activity is measured by DNA content using SYBR green in vitro
Solute carrier family 2, facilitated glucose transporter member 1 (Homo sapiens), sequence (P11166 whole entry): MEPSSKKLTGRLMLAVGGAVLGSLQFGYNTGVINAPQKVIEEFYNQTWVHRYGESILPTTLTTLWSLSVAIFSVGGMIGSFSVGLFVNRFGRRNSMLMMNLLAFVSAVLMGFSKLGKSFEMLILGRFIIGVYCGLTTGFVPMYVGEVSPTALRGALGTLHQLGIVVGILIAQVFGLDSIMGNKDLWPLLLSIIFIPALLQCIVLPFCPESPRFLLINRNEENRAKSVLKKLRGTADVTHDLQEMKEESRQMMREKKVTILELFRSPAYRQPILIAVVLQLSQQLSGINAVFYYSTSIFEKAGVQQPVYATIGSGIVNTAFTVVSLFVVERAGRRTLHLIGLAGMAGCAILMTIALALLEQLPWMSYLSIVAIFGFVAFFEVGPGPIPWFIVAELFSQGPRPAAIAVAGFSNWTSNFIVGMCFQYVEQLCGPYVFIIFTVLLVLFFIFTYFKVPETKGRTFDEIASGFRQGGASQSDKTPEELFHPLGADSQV

[2] = biological target: Hexose transporter 1 (Plasmodium falciparum) (UniProt O97467); assay: ST_JUDE_LEISH: Cytotoxicity at 2uM final concentration against transgenic Leishmania Mexicana promastigotes LmPfHT that are glucose transport deficient and complemented with the Plasmodium falciparum hexose transporter. Activity is measured by DNA content using SYBR green in vitro
[3] = biological target: Glucose transporter (Leishmania mexicana) (UniProt O61059); assay: ST_JUDE_LEISH: Cytotoxicity at 2uM final concentration against transgenic Leishmania Mexicana promastigotes LmGT2 that are glucose transport deficient and complemented with the L. Mexicana glucose transporter 2. Activity is measured by DNA content using SYBR green in vitro

Compound | inhibition [1] [%] | inhibition [2] [%] | inhibition [3] [%]
COc1cccc(-c2cc3c(NCc4ccncc4)nccc3s2)c1 | 3.12 | 3.46 | 0.82
O=C(Nc1cccc(CN2CCCN(Cc3cccc(Cl)c3)CC2)c1)c1ccc(Cl)c(Cl)c1 | 1.69 | 1.9 | 4.28
CC(Oc1c(C2CCN(CCCCNC(=O)c3ccc(-c4ccc(Cl)cc4)cc3)CC2)ccc2c1CCCC2)C(N)=O (stereo unspecified) | -0.63 | -0.36 | -0.27
CCCCOc1ccc(C(O)C(CN2CCCCC2)c2ccccc2)cc1 (stereo unspecified) | 1.61 | 1.36 | 0.33
CC(C)CC(NC(=O)c1cccc(OCCN2CCOCC2)c1)C(=O)NC(/C=N/NC(=O)c1ccccc1)CCc1ccccc1 (stereo unspecified) | 7.09 | 8.91 | 5.71
O=C(/C=C/c1ccc([N+](=O)[O-])cc1)N1CCC(NS(=O)(=O)c2ccc(Br)cc2)CC1 | -0.08 | 1.13 | 1.17
O=C(NCCCCN1CCN(c2cccc3c2CCCC3)CC1)c1ccc(NC(=O)c2ccc(Cl)cc2)cc1 | 3.35 | 1.45 | 1.92
CCN(CC)CCNC(=O)c1ccc(NC(=O)c2cc3c(C)nn(-c4ccc(Cl)cc4)c3s2)cc1 | 2.43 | 2.37 | 1.83
CCCN1CCN(Cc2ccc(C(=O)Nc3ccc(Cl)cc3)cc2)CC1 | 5.31 | 4.24 | 4.34
CN(C)CCOc1ccc(/C(=C(/CCCn2ccnc2)c2ccccc2)c2ccc(O)cc2)cc1 | 4.25 | 6.01 | 5.69
Cc1c(-c2cccc(Br)c2)[nH]c2nc(N)nc(N)c12 | 1.29 | 2.55 | 0.97
Cc1ccc2c(N/N=C/c3ccccc3[N+](=O)[O-])cc(C)nc2c1 | 2.06 | -5.28 | 1.01
